Here are results for 10 compounds from article PMC11062922 (Nature Chemical Biology, 2023).

Common to all, as to design: species or system human, MV4-11 + K-562 + COLO205 + SK-N-BE2 + OVCAR-8
One test has as its system GRAMD1A. The conditions noted are these: read-out: apparent Kd; compound concentrations: 100 nM and 1000 nM (sheet 'Samples'), CATDS: 4.7101579015389999E-2; n = 1.
In another test the test system is MAP4K4. The conditions noted are these: read-out: apparent Kd; compound concentrations: 100 nM and 1000 nM (sheet 'Samples'), CATDS: 5.45482325953821E-2; n = 1.
The test system of another test is IGF1R. The conditions noted are these: read-out: apparent Kd; compound concentrations: 100 nM and 1000 nM (sheet 'Samples'), CATDS: 4.98725467652835E-2; n = 1.
In the next test the test system is INSR. The conditions noted are these: read-out: apparent Kd; compound concentrations: 100 nM and 1000 nM (sheet 'Samples'), CATDS: 5.9878421296946899E-2; n = 1.
The test system of another test is SMG1. The conditions noted are these: read-out: apparent Kd; compound concentrations: 100 nM and 1000 nM (sheet 'Samples'), CATDS: 0.40091827457547202; n = 1.
For the next test, the system named is CAMK2G. Conditions: read-out: apparent Kd; compound concentrations:100 nM and 1000 nM (sheet 'Samples'); n = 1.
Another test concerns RAB6A;RAB6B. Conditions: read-out: apparent Kd; compound concentrations: 100 nM and 1000 nM (sheet 'Samples'), CATDS: 6.2517900726017095E-2; n = 1.
In another test the test system is IARS. The conditions noted are these: read-out: apparent Kd; compound concentrations: 100 nM and 1000 nM (sheet 'Samples'), CATDS: 0.121118103418118; n = 1.
The subject of a further test is HMOX2. Conditions: read-out: apparent Kd; compound concentrations:100 nM and 1000 nM (sheet 'Samples'); n = 1.
For another test, the system named is PRKG1. The conditions noted are these: read-out: apparent Kd; compound concentrations:100 nM and 1000 nM (sheet 'Samples'); n = 1.
A further test concerns PRKX. Conditions: read-out: apparent Kd; compound concentrations:100 nM and 1000 nM (sheet 'Samples'); n = 1.
The next test relates to ROCK2. The conditions noted are these: read-out: apparent Kd; compound concentrations:100 nM and 1000 nM (sheet 'Samples'); n = 1.
The test system of the next test is HSP90AA1. Conditions: read-out: apparent Kd; compound concentrations: 100 nM and 1000 nM (sheet 'Samples'), CATDS: 6.9109754816413196E-2; n = 1.
A further test deals with HSPE1. Conditions: read-out: apparent Kd; compound concentrations: 100 nM and 1000 nM (sheet 'Samples'), CATDS: 0.293798637885134; n = 1.
In the next test the test system is PGK1. Conditions: read-out: apparent Kd; compound concentrations: 100 nM and 1000 nM (sheet 'Samples'), CATDS: 0.39771264362053399; n = 1.
The next test deals with ACOX3. The conditions noted are these: read-out: apparent Kd; compound concentrations: 100 nM and 1000 nM (sheet 'Samples'), CATDS: 0.63885197419414497; n = 1.

Structures are written as SMILES.

With `COc1ccc(-c2nn3ncccc3c2-c2ccnc(Nc3ccc4c(c3)OCCO4)n2)cc1` [GW827106X], the potency estimated from few doses was 1.73 µM in the test on GRAMD1A and 1.22 µM with MAP4K4.

With `COc1cc(N2CCN(C(C)C)CC2)ccc1Nc1nc(Nc2cccc(F)c2C(=O)O)c2cc[nH]c2n1` [GSK1819799A], the results for the potency estimated from few doses in the test with IGF1R and with INSR were 1.27 µM and 0.816 µM, respectively. In the case of `COc1ccc(-c2ccncc2)cc1C(N)=O` [GSK605714A], the potency estimated from few doses with SMG1 is 1.83 µM. As to `Cl.Oc1ccc2ncnc(Nc3ccc(OCc4ccccc4)cc3)c2c1` [GI262866A], the potency estimated from few doses in the test on CAMK2G is 0.385 µM. Take `Fc1cccc(COc2ccc(Nc3ncncc3C#Cc3ccccc3)cc2Cl)c1` [GW651576X]: the potency estimated from few doses in the test with RAB6A;RAB6B is 1.16 µM. On to `CS(=O)(=O)c1ccc(-c2nc3n(c2-c2ccncc2)CCC3)cc1` [SKF-105942], for which, in the test on IARS, the potency estimated from few doses is 1.9 µM.

In the case of `Nc1c(C(=O)c2ccccc2)cnn1-c1ccc(F)cc1` [RO1151246-000], the potency estimated from few doses in the test on HMOX2 was 2.21 µM.

In the case of `COc1ccc(C2=NC(c3ccc(Cl)cc3F)C(C(=O)Nc3ccc4[nH]ncc4c3)=C(C)N2)cn1.O=C(O)C(F)(F)F` (stereo not shown) [GSK534913A], the values for the potency estimated from few doses in the test on PRKG1, in the test with PRKX and with ROCK2 were 0.825 µM, 0.758 µM and 0.131 µM, respectively. Take `Cc1[nH]nc2c1N=C(c1ccccc1Cl)c1cc([N+](=O)[O-])ccc1N2` [RO0274406-000]: the potency estimated from few doses in the test on HSP90AA1 was 1.38 µM; in the test with HSPE1, 0.0607 µM; with PGK1 it was 0.0377 µM. On to `Cc1ccc(NC(=O)c2cccc(C#N)c2)cc1-c1ccc(C(=O)Nc2ccncc2)cc1` [GSK1398463A], for which the potency estimated from few doses in the test on ACOX3 is 0.513 µM.
